Screening results deposited in PubChem BioAssay by several laboratories.
The list is not random: actives were taken first. Their share in the collection is about 2%.
PAX8 reporter: inhibitors of PAX8-driven TPO luciferase reporter, primary screen, RMG-I cells, single concentration; SteadyGlo, 24 h; AID 652154, 2013; 360,000 compounds, 1.2% hits; inhibition, % at 12.6 µM;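 active = mean replicate inhibition at least 60% with every replicate also reaching 60%; inconclusive = only one of the two criteria is met; inactive = mean below 60% and not all replicates reaching 60%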;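 note: luciferase light reporting Pax8 driven TPO promoter activity; plate controls were median of neutral control wells for no effect and mitoxantrone controls for full effect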
Shn3 inh set2: reduction of Shn3 3'UTR firefly luciferase signal, primary screen, Schnurri-3 inhibitor project, cell-based, Clone20 osteoblasts, set 2; Clone20 osteoblast Shn3 3'UTR firefly luciferase, 24 h; 360,000 compounds, 0.52% hits; AID 588674, 2011; inhibition, % at 12.5 µM;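 active = mean inhibition of at least 75% with every replicate also reaching 75%; inconclusive = mean inhibition at least 75% but some replicate below; inactive = mean inhibition below 75%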;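 note: 0% = median of neutral control wells and 100% = pilot-screen positive control compound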
CF NFkB block: inhibitors of PAF-induced NF-kB signaling, primary screen, cell-based, GFP fluorescence, uHTS. KKLEB NF-kB-GFP reporter, GFP fluorescence overnight. inhibition, % at 5 µM. 360,000 compounds, 0.86% hits. AID 588850, 2011;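 active = at least 50% inhibition at 5 µM, scaled per plate between neutral and stimulator controls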;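 note: PAF is a Pseudomonas aeruginosa culture filtrate used as stimulus; plate controls were PAF-stimulated DMSO wells for no effect and unstimulated DMSO wells for full effect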
EWS-Fli block: EWS/Fli-driven NR0B1 reporter inhibitors, primary screen, A673 cells, NR0B1 luciferase, luminescence, MLPCN library. viability-normalised. inhibition, % at 12.6 µM. 350,000 compounds, 0.67% hits. AID 651661, 2012;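 active = mean inhibition of at least 50% after viability correction, with every replicate also passing that limit; inconclusive = mean reaches 50% but only one of two replicates passes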;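 note: firefly luciferase signal divided by Alamar Blue viability fluorescence both relative to DMSO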
KKLEB tox: cytotoxicity in KKLEB CF airway cells, primary screen, cytotoxicity control for CF NF-kB inhibitor project, cell-based, uHTS, fluorescence assay plates; KKLEB CF airway cells viability, ATPlite luminescence, overnight; hits give low values; cells stimulated with P. aeruginosa culture filtrate; AID 602141, 2011; 360,000 compounds, 0.36% hits; activity change (cytotoxicity), % at 5 µM;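 active = corrected activity change at or below -50% at 5 µM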
LGR2 inh: inhibitors of bursicon-induced LGR2 CRE-luciferase signal, primary screen, cell-based, HEK293, CRE-luciferase reporter, bursicon stimulation | Drosophila bursicon receptor LGR2 (rickets) | bursicon-stimulated, 4 h | inhibition, % at 9.99 µM | 380,000 compounds, 0.35% hits;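 active = drop in luminescence signal, shown as inhibition above about 50% in the replicate tests, limit read from the data, passing the limit was not always enough; inconclusive = probably only some replicates passing the limit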;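 note: agonist challenge used bursicon conditioned medium at about half maximal strength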
CF NFkB inh conf: inhibitors of PAF-induced NF-kB signaling, retest, confirmation, cell-based, GFP fluorescence, single concentration | shares compounds with CF NFkB block | KKLEB CF airway cells, overnight | inhibition, % at 5 µM | 1,300 compounds, 64% hits; in the data active = inhibition above about 40%;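 note: stimulus PAF is a Pseudomonas aeruginosa filtrate and not platelet activating factor; plate controls were DMSO wells with stimulus for no effect and unstimulated DMSO wells for full effect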
Active calls of the source: *.

Results for CCN1[C@@H]2Cn3c(ccc(-c4cccc(F)c4)c3=O)[C@H]1[C@@H](C(=O)N(C)C)[C@@H]2CO ?
PAX8 reporter: -5; EWS-Fli block: 0; LGR2 inh: 21

What do the screens show for `C[C@@H]1CCCCO[C@H](CN(C)Cc2ccc3c(c2)OCO3)[C@H](C)CN([C@H](C)CO)C(=O)c2cc(NC(=O)Nc3cccc4ccccc34)ccc2O1`?
PAX8 reporter: 8; EWS-Fli block: 8; LGR2 inh: 7

How did CC(C)N(C(=O)[C@H]1C[C@H](CC(=O)NCc2cccc(C(F)(F)F)c2)C(=O)N2CCc3c([nH]c4ccc(Cl)cc34)[C@]12C)C(C)C do in these assays?
PAX8 reporter: -4; Shn3 inh set2: 12; CF NFkB block: 60*; EWS-Fli block: -12; KKLEB tox: -41; LGR2 inh: 12; CF NFkB inh conf: 39

Results for COC(=O)CCSc1cc(NCCOC(C)=O)c([N+](=O)[O-])c2nonc12 ?
PAX8 reporter: 16; Shn3 inh set2: -28; CF NFkB block: 17; KKLEB tox: 0; LGR2 inh: 22

Results for COc1ccc(-c2cc3c(=O)n(CC(=O)NCc4ccc(C)cc4)ncn3n2)cc1 ?
PAX8 reporter: -2; Shn3 inh set2: -26; CF NFkB block: 54*; EWS-Fli block: -19; KKLEB tox: -15; LGR2 inh: -6; CF NFkB inh conf: 13

Results for Cc1ccc(NC(=O)CN(C)C(=O)Cn2ncc(Cl)c(Cl)c2=O)cc1 ?
PAX8 reporter: 93*; Shn3 inh set2: 71; CF NFkB block: 68*; KKLEB tox: -5; LGR2 inh: 9; CF NFkB inh conf: 38

What do the screens show for `COc1ccccc1NS(=O)(=O)c1ccc(-c2cc(C)no2)s1`?
PAX8 reporter: 22; Shn3 inh set2: 26; CF NFkB block: 4; KKLEB tox: 13; LGR2 inh: 2

How did C[C@@H]1CN([C@@H](C)CO)C(=O)c2cc(NC(=O)Nc3ccc(F)cc3)ccc2O[C@@H](C)CCCCO[C@H]1CN(C)Cc1ccc(Cl)c(Cl)c1 do in these assays?
PAX8 reporter: 72*; EWS-Fli block: 4; LGR2 inh: 33

How did CC(C)C[C@H](CO)Nc1nc(Nc2cccc(Cl)c2)c2ncn(C(C)C)c2n1 do in these assays?
PAX8 reporter: 9; Shn3 inh set2: 28; CF NFkB block: 61*; EWS-Fli block: -30; KKLEB tox: -24; LGR2 inh: 25; CF NFkB inh conf: 76*

What do the screens show for `COc1ccc(CNC(=O)C[C@@H]2C=C[C@H](NC(=O)c3cccc(F)c3)[C@@H](CO)O2)cc1`?
PAX8 reporter: 11; EWS-Fli block: -5; LGR2 inh: 12

What do the screens show for `O=[N+]([O-])c1cc([N+](=O)[O-])c2oc(-c3ccccc3)c(Br)c2c1O`?
Shn3 inh set2: 1; CF NFkB block: 50*; KKLEB tox: -22; CF NFkB inh conf: 87*

What do the screens show for `Cc1noc(C)c1S(=O)(=O)Nc1cccc2c1O[C@H](CN(C)CC1CCCCC1)[C@H](C)CN([C@@H](C)CO)C2=O`?
PAX8 reporter: -2; EWS-Fli block: 4; LGR2 inh: -5

Results for CC(=O)N1c2ccc(S(=O)(=O)N3CCC(C(=O)N4CCC(C)CC4)CC3)cc2CC1C (centres undefined) ?
PAX8 reporter: 25; Shn3 inh set2: 37; CF NFkB block: -5; KKLEB tox: -6; LGR2 inh: 1

Results for O=C(C[C@@H]1CC[C@@H](NC(=O)CN2CCOCC2)[C@@H](CO)O1)NC1CCCCC1 ?
PAX8 reporter: 0; EWS-Fli block: 0; LGR2 inh: -16

How did CS(=O)(=O)c1ccc(C(=O)OCC(=O)NCc2cccs2)cc1[N+](=O)[O-] do in these assays?
PAX8 reporter: 101*; Shn3 inh set2: 97*; CF NFkB block: 90*; EWS-Fli block: 8; KKLEB tox: -33; LGR2 inh: 13; CF NFkB inh conf: 43*

Results for O=S(=O)(Nc1ccc(Cl)cc1NS(=O)(=O)c1ccccc1)c1ccccc1 ?
PAX8 reporter: -13; Shn3 inh set2: 1; CF NFkB block: 55*; EWS-Fli block: -15; KKLEB tox: 22; LGR2 inh: 21; CF NFkB inh conf: 51*

How did CC1C(=O)N(Cc2cn(Cc3ccco3)nn2)CCS(=O)(=O)N1Cc1ccc(-c2ccc(Cl)c(Cl)c2)cc1 (centres undefined) do in these assays?
PAX8 reporter: -6; Shn3 inh set2: 14; CF NFkB block: 65*; EWS-Fli block: -2; KKLEB tox: 5; LGR2 inh: -1; CF NFkB inh conf: 28

What do the screens show for `Cc1cc(C)cc(NS(=O)(=O)c2ccc(-c3cnc(C4CC4)o3)cc2)c1`?
PAX8 reporter: 75*; Shn3 inh set2: 74; CF NFkB block: 64*; KKLEB tox: -31; LGR2 inh: -26; CF NFkB inh conf: 82*

Results for CCN(CC)c1ccc(/C=N/NC(=O)c2ccccn2)cc1 ?
PAX8 reporter: -51; CF NFkB block: 7; EWS-Fli block: -30; KKLEB tox: -20; LGR2 inh: 9

How did CCc1nnc(NC(=O)c2ccncc2)s1 do in these assays?
Shn3 inh set2: -17; CF NFkB block: 16; KKLEB tox: 1

How did COC(=O)c1c(C)n(-c2ccc(OC)cc2)c2ccc(O)cc12 do in these assays?
Shn3 inh set2: 16; CF NFkB block: 58*; KKLEB tox: -3; CF NFkB inh conf: 84*

What do the screens show for `CCOC(=O)/C(C)=N/NC(=O)c1ccc([N+](=O)[O-])cc1`?
PAX8 reporter: -3; Shn3 inh set2: -17; CF NFkB block: 1; EWS-Fli block: 5; KKLEB tox: 8

How did O=C(N/N=C/c1ccccc1)c1[nH]c2ccc(Br)cc2c1-c1ccccc1 do in these assays?
PAX8 reporter: 13; Shn3 inh set2: -2; CF NFkB block: 61*; EWS-Fli block: 76*; KKLEB tox: -34; LGR2 inh: -11; CF NFkB inh conf: 85*

What do the screens show for `O=C(NCCc1ccncc1)[C@H]1[C@H](CO)[C@H]2Cn3c(ccc(-c4ccncc4)c3=O)[C@H]2N1C(=O)C1CC1`?
EWS-Fli block: -6; LGR2 inh: 3

What do the screens show for `O=C(c1cc([N+](=O)[O-])ccc1N1CCOCC1)N1CCN(c2ccccc2)CC1`?
PAX8 reporter: 91*; Shn3 inh set2: 3; CF NFkB block: 53*; KKLEB tox: -37; LGR2 inh: -24; CF NFkB inh conf: 59*
